# Laboratory results as given in PMC5540273 (PLoS ONE, 2017).
# What was measured:
# Conditions in all cases: concentration: 1 μM, replicates: in singlicate; n = 1
# ROCK1 = system: ROCK1
# ROCK2 = system: ROCK2
# ROS1 = system: ROS1
# [1] = system: RPS6KA4(Kin.Dom.1-N-terminal)
# [2] = system: RPS6KA4(Kin.Dom.2-C-terminal)
# [3] = system: RPS6KA5(Kin.Dom.1-N-terminal)
# [4] = system: RPS6KA5(Kin.Dom.2-C-terminal)
# [5] = system: T1, RSK1(Kin.Dom.1-N-terminal)
# T1 construct: gene RPS6KA1
# [6] = system: T2, RSK1(Kin.Dom.2-C-terminal)
# T2 construct: gene RPS6KA1
# [7] = system: T3, RSK2(Kin.Dom.1-N-terminal)
# T3 construct: gene RPS6KA3
# [8] = system: T4, RSK2(Kin.Dom.2-C-terminal)
# T4 construct: gene RPS6KA3
# [9] = system: T5, RSK3(Kin.Dom.1-N-terminal)
# T5 construct: gene RPS6KA2
# [10] = system: T6, RSK3(Kin.Dom.2-C-terminal)
# T6 construct: gene RPS6KA2
# [11] = system: T7, RSK4(Kin.Dom.1-N-terminal)
# T7 construct: gene RPS6KA6
# [12] = system: T8, RSK4(Kin.Dom.2-C-terminal)
# T8 construct: gene RPS6KA6
# S6K1 = system: S6K1
# SBK1 = system: SBK1
# SGK2 = system: SGK2
# SGK3 = system: SGK3
# SGK = system: SGK
# 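Also: KINOMEscan kinase panel screen.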
smiles,measurement,setting,value
Cl.NC(=O)c1cccc(Nc2nccc(Nc3ccc(Oc4cccc(Cl)c4)c(Cl)c3)n2)c1 [GW659008],%Inh,ROCK1,0%
same,%Inh,ROCK2,0%
same,%Inh,ROS1,0%
same,%Inh,[1],0%
same,%Inh,[2],0%
same,%Inh,[3],5%
same,%Inh,[4],11%
same,%Inh,[5],0%
same,%Inh,[6],0%
same,%Inh,[7],8%
same,%Inh,[8],16%
same,%Inh,[9],0%
same,%Inh,[10],18%
same,%Inh,[11],0%
same,%Inh,[12],19%
same,%Inh,S6K1,0%
same,%Inh,SBK1,0%
same,%Inh,SGK2,0%
same,%Inh,SGK3,0%
same,%Inh,SGK,0%
COc1cc2ncn(-c3cc(OCC4CCCO4)c(C(N)=O)s3)c2cc1OC (stereo not shown) [GSK204607],%Inh,ROCK1,0%
same,%Inh,ROCK2,0%
same,%Inh,ROS1,8%
same,%Inh,[1],0%
same,%Inh,[2],3%
same,%Inh,[3],9%
same,%Inh,[4],8%
same,%Inh,[5],13%
same,%Inh,[6],0%
same,%Inh,[7],0%
same,%Inh,[8],0%
same,%Inh,[9],9%
same,%Inh,[10],2%
same,%Inh,[11],0%
same,%Inh,[12],22%
same,%Inh,S6K1,0%
same,%Inh,SBK1,0%
same,%Inh,SGK2,0%
same,%Inh,SGK3,0%
same,%Inh,SGK,0%
CCCc1ccc(S(=O)(=O)NC2CCN(c3ccnc(Nc4ccc(F)cc4)n3)C2)cc1 (stereo not shown) [GSK1379715],%Inh,ROCK1,11%
same,%Inh,ROCK2,0%
same,%Inh,ROS1,0%
same,%Inh,[1],0%
same,%Inh,[2],0%
same,%Inh,[3],0%
same,%Inh,[4],0%
same,%Inh,[5],7%
same,%Inh,[6],0%
same,%Inh,[7],8%
same,%Inh,[8],20%
same,%Inh,[9],13%
same,%Inh,[10],0%
same,%Inh,[11],0%
same,%Inh,[12],0%
same,%Inh,S6K1,0%
same,%Inh,SBK1,5%
same,%Inh,SGK2,0%
same,%Inh,SGK3,0%
same,%Inh,SGK,0%
CS(=O)(=O)c1ccc(-c2c(-c3ncn[nH]3)sc(N3CCOCC3)c2C#N)cc1,%Inh,ROCK1,0%
same,%Inh,ROCK2,15%
same,%Inh,ROS1,14%
same,%Inh,[1],4%
same,%Inh,[2],0%
same,%Inh,[3],0%
same,%Inh,[4],0%
same,%Inh,[5],16%
same,%Inh,[6],14%
same,%Inh,[7],4%
same,%Inh,[8],0%
same,%Inh,[9],0%
same,%Inh,[10],98%
same,%Inh,[11],0%
same,%Inh,[12],100%
same,%Inh,S6K1,10%
same,%Inh,SBK1,0%
same,%Inh,SGK2,0%
same,%Inh,SGK3,24%
same,%Inh,SGK,0%
Clc1cc(Cl)cc(Nc2ccnc(Nc3cc(Cl)cc(Cl)c3)n2)c1 [GSK175726],%Inh,ROCK1,4%
same,%Inh,ROCK2,0%
same,%Inh,ROS1,37%
same,%Inh,[1],0%
same,%Inh,[2],0%
same,%Inh,[3],8%
same,%Inh,[4],9%
same,%Inh,[5],1%
same,%Inh,[6],26%
same,%Inh,[7],0%
same,%Inh,[8],7%
same,%Inh,[9],0%
same,%Inh,[10],4%
same,%Inh,[11],13%
same,%Inh,[12],22%
same,%Inh,S6K1,0%
same,%Inh,SBK1,9%
same,%Inh,SGK2,0%
same,%Inh,SGK3,13%
same,%Inh,SGK,3%
COc1ccc(Nc2nccc(NCCNC(=O)Nc3ccccc3F)n2)cc1 [GSK1379901],%Inh,ROCK1,30%
same,%Inh,ROCK2,44%
same,%Inh,ROS1,24%
same,%Inh,[1],14%
same,%Inh,[2],0%
same,%Inh,[3],14%
same,%Inh,[4],27%
same,%Inh,[5],16%
same,%Inh,[6],0%
same,%Inh,[7],1%
same,%Inh,[8],27%
same,%Inh,[9],19%
same,%Inh,[10],2%
same,%Inh,[11],0%
same,%Inh,[12],23%
same,%Inh,S6K1,3%
same,%Inh,SBK1,6%
same,%Inh,SGK2,0%
same,%Inh,SGK3,16%
same,%Inh,SGK,0%
Cc1csc(-c2nc(Nc3ccncc3)c3ccccc3n2)n1 [GW869640],%Inh,ROCK1,65%
same,%Inh,ROCK2,18%
same,%Inh,ROS1,22%
same,%Inh,[1],52%
same,%Inh,[2],17%
same,%Inh,[3],13%
same,%Inh,[4],16%
same,%Inh,[5],0%
same,%Inh,[6],22%
same,%Inh,[7],42%
same,%Inh,[8],45%
same,%Inh,[9],15%
same,%Inh,[10],3%
same,%Inh,[11],44%
same,%Inh,[12],40%
same,%Inh,S6K1,32%
same,%Inh,SBK1,51%
same,%Inh,SGK2,0%
same,%Inh,SGK3,13%
same,%Inh,SGK,39%
Fc1cccc(COc2nnc(-c3ccc4c(c3)CCO4)o2)c1,%Inh,ROCK1,0%
same,%Inh,ROCK2,0%
same,%Inh,ROS1,0%
same,%Inh,[1],0%
same,%Inh,[2],30%
same,%Inh,[3],0%
same,%Inh,[4],9%
same,%Inh,[5],0%
same,%Inh,[6],43%
same,%Inh,[7],0%
same,%Inh,[8],35%
same,%Inh,[9],0%
same,%Inh,[10],22%
same,%Inh,[11],0%
same,%Inh,[12],8%
same,%Inh,S6K1,0%
same,%Inh,SBK1,0%
same,%Inh,SGK2,0%
same,%Inh,SGK3,0%
same,%Inh,SGK,0%
NC(=O)c1nnc2ccccc2c1N,%Inh,ROCK1,0%
same,%Inh,ROCK2,7%
same,%Inh,ROS1,0%
same,%Inh,[1],21%
same,%Inh,[2],30%
same,%Inh,[3],6%
same,%Inh,[4],21%
same,%Inh,[5],31%
same,%Inh,[6],0%
same,%Inh,[7],33%
same,%Inh,[8],13%
same,%Inh,[9],19%
same,%Inh,[10],0%
same,%Inh,[11],33%
same,%Inh,[12],44%
same,%Inh,S6K1,14%
same,%Inh,SBK1,1%
same,%Inh,SGK2,13%
same,%Inh,SGK3,44%
same,%Inh,SGK,0%
CS(=O)(=O)c1ccc(-c2nc3n(c2-c2ccncc2)CCC3)cc1 [SKF-105942],%Inh,ROCK1,0%
same,%Inh,ROCK2,0%
same,%Inh,ROS1,2%
same,%Inh,[1],1%
same,%Inh,[2],0%
same,%Inh,[3],0%
same,%Inh,[4],0%
same,%Inh,[5],27%
same,%Inh,[6],0%
same,%Inh,[7],4%
same,%Inh,[8],5%
same,%Inh,[9],15%
same,%Inh,[10],0%
same,%Inh,[11],0%
same,%Inh,[12],9%
same,%Inh,S6K1,17%
same,%Inh,SBK1,5%
same,%Inh,SGK2,0%
same,%Inh,SGK3,10%
same,%Inh,SGK,0%
Cl.Oc1ccc(-c2nc(-c3ccccc3)[nH]c2-c2ccncc2)cc1 [SB-428218],%Inh,ROCK1,70%
same,%Inh,ROCK2,61%
same,%Inh,ROS1,0%
same,%Inh,[1],0%
same,%Inh,[2],0%
same,%Inh,[3],0%
same,%Inh,[4],11%
same,%Inh,[5],30%
same,%Inh,[6],0%
same,%Inh,[7],6%
same,%Inh,[8],0%
same,%Inh,[9],0%
same,%Inh,[10],8%
same,%Inh,[11],0%
same,%Inh,[12],32%
same,%Inh,S6K1,14%
same,%Inh,SBK1,0%
same,%Inh,SGK2,0%
same,%Inh,SGK3,0%
same,%Inh,SGK,7%
